Holding throughout (settings): mRNA level, 48 h; actives raise or lower the signal
Read-out in one assay: BCL2L11 (gene 10018)
Description: LTEA_HepaRG_BCL2L11: Life Technologies and Expression Analysis (LTEA) Assay for Bcl-2 (BCL2L11) gene using HepaRG (AID 2283473). In a few lines:
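BCL2L11 transcript levels are measured by Fluidigm qRT-PCR, normalized to three housekeeping genes. HepaRG cultures were plated 48 h, then treated 48 h with test chemical (top 100 uM, half-log, 0.5% DMSO vehicle); curves were fitted bidirectionally against DMSO.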

Read-out in assay [1]: Apolipoprotein A-V (APOA5) gene, APOA5 (gene 116519)
Description: LTEA_HepaRG_APOA5: Life Technologies and Expression Analysis (LTEA) Assay for Apolipoprotein A-V (APOA5) gene using HepaRG (AID 2283474). In a few lines: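 APOA5 transcript levels were quantified by qRT-PCR, normalized to three housekeeping genes, after 48 h chemical treatment of HepaRG cells (8 points, 100 uM maximum, half-log steps, 0.5% DMSO). Curves fitted in both directions against vehicle.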

Read-out in assay [2]: Apoptosis regulator Bcl-2 (Homo sapiens) (UniProt P10415)
Description: LTEA_HepaRG_BCL2: Life Technologies and Expression Analysis (LTEA) Assay for Bcl-2 gene using HepaRG (AID 2283475). In a few lines: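 Differentiated human HepaRG cells in serum-free induction medium exposed 48 h, in duplicate, to 8-point half-log series from 100 uM in 0.5% DMSO. BCL2 mRNA by qRT-PCR (TaqMan/Fluidigm), normalized to ACTB, GAPDH, POLR2A; bidirectional fit against DMSO.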

Read-out in assay [3]: Bcl-2 (BID) gene, BID (gene 637)
Briefly: LTEA_HepaRG_BID: Life Technologies and Expression Analysis (LTEA) Assay for Bcl-2 (BID) gene using HepaRG (AID 2283476). Put shortly:
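Gene expression by qRT-PCR in HepaRG cells after 48 h exposure, duplicate wells, eight half-log concentrations topping at 100 uM in 0.5% DMSO. Normalized to ACTB, GAPDH, POLR2A; bidirectional fitting relative to DMSO.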

Read-out in a further assay: Caspase-3 (Homo sapiens) (UniProt P42574)
Briefly: LTEA_HepaRG_CASP3: Life Technologies and Expression Analysis (LTEA) Assay for cysteine-aspartic acid protease (CASP3) using HepaRG (AID 2283477). In a few lines: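 Expression of CASP3 was quantified by TaqMan qRT-PCR against three housekeeping genes (ACTB, GAPDH, POLR2A), bidirectionally versus 0.5% DMSO. HepaRG cultures received compounds in duplicate, top 100 uM with half-log steps, for 48 h in serum-free induction medium.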

Read-out in assay [4]: Cytochrome P450 (CYP24A1), CYP24A1 (gene 1591)
Description: LTEA_HepaRG_CYP24A1: Life Technologies and Expression Analysis (LTEA) Assay for Cytochrome P450 (CYP24A1) using HepaRG (AID 2283478). In a few lines:
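mRNA of CYP24A1 quantified by TaqMan qRT-PCR (ACTB/GAPDH/POLR2A normalization) after 48 h chemical exposure of HepaRG cells, top concentration 100 uM, half-log steps, 0.5% DMSO vehicle, duplicates. Curves fitted bidirectionally against DMSO baseline.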

Read-out in assay [5]: Cytochrome P450 (CYP1A2), CYP1A2 (gene 1544)
Description: LTEA_HepaRG_CYP1A2: Life Technologies and Expression Analysis (LTEA) Assay for Cytochrome P450 (CYP1A2) using HepaRG (AID 2283479). Put shortly: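 CYP1A2 transcript measured by TaqMan qRT-PCR against three housekeeping genes after 48-hour chemical exposure of HepaRG cells. Eight-point half-log series topping at 100 uM in 0.5% DMSO, duplicates; gain or loss fitted relative to vehicle.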

Read-out in assay [6]: cysteine-aspartic acid protease (CASP8), CASP8 (gene 841)
Briefly: LTEA_HepaRG_CASP8: Life Technologies and Expression Analysis (LTEA) Assay for cysteine-aspartic acid protease (CASP8) using HepaRG (AID 2283480). In a few lines: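 HepaRG, 48 h exposure, duplicate wells; 8 conc, half-log from 100 uM, 0.5% DMSO. Serum-free induction medium. CASP8 mRNA by TaqMan qRT-PCR, norm. ACTB/GAPDH/POLR2A; gain/loss fitted vs DMSO.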

Read-out in assay [7]: Cytochrome P450 (CYP2B6), CYP2B6 (gene 1555)
Briefly: LTEA_HepaRG_CYP2B6: Life Technologies and Expression Analysis (LTEA) Assay for Cytochrome P450 (CYP2B6) using HepaRG (AID 2283481). Put shortly: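 CYP2B6 transcript level quantified by qRT-PCR against three housekeeping genes, fitted bidirectionally relative to DMSO. HepaRG cultures received chemicals for 48 h, 8-point half-log series from 100 uM in 0.5% DMSO, duplicate wells, serum-free induction medium.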

Read-out in assay [8]: Cytochrome P450 2C19 (Homo sapiens) (UniProt P33261)
Description: LTEA_HepaRG_CYP2C19: Life Technologies and Expression Analysis (LTEA) Assay for CYP2C19 using HepaRG (AID 2283482). In a few lines: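 CYP2C19 transcript levels by qRT-PCR, normalized to three housekeeping genes, in HepaRG cells after 48 h chemical exposure. Eight-point half-log series topping at 100 uM, 0.5% DMSO vehicle. Increases and decreases both fitted against DMSO.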

Read-out in a further assay: CYP2C8 (gene 1558)
Description: LTEA_HepaRG_CYP2C8: Life Technologies and Expression Analysis (LTEA) Assay for CYP2C8 using HepaRG (AID 2283483). Put shortly: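 CYP2C8 mRNA induction or loss, by qRT-PCR normalized to ACTB/GAPDH/POLR2A, is read in HepaRG cells after 48 h treatment. Concentrations run from 100 uM down in half-log dilutions, with 0.5% DMSO as vehicle and baseline.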

Read-out in the next assay: CYP2C9 (gene 1559)
Description: LTEA_HepaRG_CYP2C9: Life Technologies and Expression Analysis (LTEA) Assay for CYP2C9 using HepaRG (AID 2283484). Put shortly:
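Cells plated 48 h, switched to serum-free induction medium, then treated in duplicate for 48 h at eight concentrations (max 100 uM, 0.5% DMSO). RNA then analysed by qRT-PCR for CYP2C9; curves fitted in both directions relative to DMSO.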

Read-out in a further assay: CYP2E1 (gene 1571)
Description: LTEA_HepaRG_CYP2E1: Life Technologies and Expression Analysis (LTEA) Assay for CYP2E1 using HepaRG (AID 2283485). In a few lines: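 HepaRG cells, plated 48 h, then exposed 48 h in serum-free induction medium to eight half-log concentrations from 100 uM in 0.5% DMSO, duplicate. CYP2E1 mRNA by qRT-PCR, normalized to ACTB/GAPDH/POLR2A; bidirectional fit versus DMSO.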

Read-out in another assay: CYP4A11 (gene 1579)
Description: LTEA_HepaRG_CYP4A11: Life Technologies and Expression Analysis (LTEA) Assay for CYP4A11 using HepaRG (AID 2283486). In a few lines:
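Readout is CYP4A11 transcript level by qRT-PCR, normalized to three housekeeping genes and fitted bidirectionally against 0.5% DMSO. Human HepaRG cells were treated 48 h, in duplicate, with an 8-point half-log series topping at 100 uM.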

Read-out in assay [9]: Cytochrome P450 3A4 (Homo sapiens) (UniProt P08684)
Description: LTEA_HepaRG_CYP3A4: Life Technologies and Expression Analysis (LTEA) Assay for CYP3A4 using HepaRG (AID 2283487). Put shortly: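 In a human hepatic line (HepaRG), duplicate wells were treated 48 h with up to 100 uM chemical in half-log dilutions. Endpoint: CYP3A4 mRNA induction or loss relative to 0.5% DMSO vehicle, by qRT-PCR.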

Read-out in assay [10]: DNA damage-inducible transcript 3 (DDIT3), DDIT3 (gene 1649)
Briefly: LTEA_HepaRG_DDIT3: Life Technologies and Expression Analysis (LTEA) Assay for DNA damage-inducible transcript 3 (DDIT3) using HepaRG (AID 2283488). In a few lines:
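HepaRG cells, 48 h after plating, exposed 48 h in serum-free induction medium to 8 half-log concentrations up to 100 uM in 0.5% DMSO, in duplicate. DDIT3 mRNA measured by TaqMan qRT-PCR, normalized to ACTB, GAPDH and POLR2A. Fitted bidirectionally against DMSO.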

Read-out in assay [11]: Pro-epidermal growth factor (Homo sapiens) (UniProt P01133)
Description: LTEA_HepaRG_EGF: Life Technologies and Expression Analysis (LTEA) Assay for Epidermal growth factor (EGF) using HepaRG (AID 2283489). In a few lines:
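EGF transcript measured by Fluidigm TaqMan qRT-PCR with three housekeeping genes for normalization, 48 h after dosing HepaRG cultures in duplicate (top 100 uM, half-log steps, 0.5% DMSO vehicle). Gain or loss relative to DMSO fitted.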

Read-out in assay [12]: Early growth response protein 1 (EGR1) transcription factor, EGR1 (gene 1958)
Briefly: LTEA_HepaRG_EGR1: Life Technologies and Expression Analysis (LTEA) Assay for Early growth response protein 1 (EGR1) transcription factor using HepaRG (AID 2283490). Put shortly:
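Read-out is EGR1 mRNA level by qRT-PCR, normalized to three housekeeping genes and analysed for gain or loss of signal against 0.5% DMSO. Source cells: human HepaRG, treated 48 h at up to 100 uM in half-log dilutions.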

Read-out in assay [13]: Ezrin (EZR), EZR (gene 7430)
Description: LTEA_HepaRG_EZR: Life Technologies and Expression Analysis (LTEA) Assay for Ezrin (EZR) using HepaRG (AID 2283491). Put shortly:
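Gain or loss of EZR mRNA is scored relative to 0.5% DMSO in human HepaRG cultures treated 48 h with test chemicals in duplicate, eight half-log concentrations from 100 uM.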

Read-out in assay [14]: Cytochrome P450 3A7 (Homo sapiens) (UniProt P24462)
Description: LTEA_HepaRG_CYP3A7: Life Technologies and Expression Analysis (LTEA) Assay for CYP3A7 using HepaRG (AID 2283492). Put shortly: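 CYP3A7 transcript measured by qRT-PCR (ACTB, GAPDH, POLR2A normalization) after 48 h chemical exposure of HepaRG cells in duplicate. Eight half-log concentrations, maximum 100 uM, 0.5% DMSO vehicle; bidirectional curve fitting against DMSO baseline.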

Activity calls are given as the source filed them. Rule for the calls: active = hit-call score of the fitted dose curve at least 0.9, where 1 is the maximum; inactive = score below 0.9.

Chain of Apoptosis regulator Bcl-2 (Homo sapiens) (P10415 whole entry, looked up): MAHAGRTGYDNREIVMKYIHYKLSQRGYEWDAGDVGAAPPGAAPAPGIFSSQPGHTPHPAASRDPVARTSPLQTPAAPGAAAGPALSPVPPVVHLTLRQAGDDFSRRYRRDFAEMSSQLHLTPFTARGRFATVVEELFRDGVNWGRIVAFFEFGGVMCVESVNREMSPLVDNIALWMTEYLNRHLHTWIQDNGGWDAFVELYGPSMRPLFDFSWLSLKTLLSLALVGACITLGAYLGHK
Chain of Cytochrome P450 3A4 (Homo sapiens) (P08684 whole entry, looked up): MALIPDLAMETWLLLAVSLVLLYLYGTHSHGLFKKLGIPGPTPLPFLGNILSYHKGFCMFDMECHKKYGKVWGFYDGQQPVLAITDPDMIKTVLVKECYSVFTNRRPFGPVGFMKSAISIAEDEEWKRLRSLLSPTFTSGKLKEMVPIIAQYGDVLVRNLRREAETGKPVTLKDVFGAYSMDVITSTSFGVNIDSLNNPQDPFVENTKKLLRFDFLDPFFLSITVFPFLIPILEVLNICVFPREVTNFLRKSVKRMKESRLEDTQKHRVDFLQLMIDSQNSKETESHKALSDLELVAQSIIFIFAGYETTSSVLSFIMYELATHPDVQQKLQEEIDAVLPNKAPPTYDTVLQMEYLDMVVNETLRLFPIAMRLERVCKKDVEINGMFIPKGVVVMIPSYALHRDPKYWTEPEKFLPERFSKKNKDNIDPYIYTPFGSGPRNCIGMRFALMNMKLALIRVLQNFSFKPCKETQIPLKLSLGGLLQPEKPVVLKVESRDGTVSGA
Chain of Cytochrome P450 2C19 (Homo sapiens) (P33261 whole entry, looked up): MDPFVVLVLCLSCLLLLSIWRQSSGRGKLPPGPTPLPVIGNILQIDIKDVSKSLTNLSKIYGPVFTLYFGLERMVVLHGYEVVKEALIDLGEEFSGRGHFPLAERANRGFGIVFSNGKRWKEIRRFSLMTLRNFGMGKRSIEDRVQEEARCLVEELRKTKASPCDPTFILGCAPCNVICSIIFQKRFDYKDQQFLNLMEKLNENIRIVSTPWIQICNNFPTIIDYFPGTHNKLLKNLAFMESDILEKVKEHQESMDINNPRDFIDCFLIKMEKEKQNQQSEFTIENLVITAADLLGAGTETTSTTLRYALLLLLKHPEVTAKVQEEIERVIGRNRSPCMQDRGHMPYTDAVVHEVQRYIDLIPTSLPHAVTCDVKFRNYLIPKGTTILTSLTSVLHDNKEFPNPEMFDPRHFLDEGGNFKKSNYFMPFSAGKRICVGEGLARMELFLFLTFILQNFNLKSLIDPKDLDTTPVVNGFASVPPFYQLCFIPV
Chain of Cytochrome P450 3A7 (Homo sapiens) (P24462 whole entry, looked up): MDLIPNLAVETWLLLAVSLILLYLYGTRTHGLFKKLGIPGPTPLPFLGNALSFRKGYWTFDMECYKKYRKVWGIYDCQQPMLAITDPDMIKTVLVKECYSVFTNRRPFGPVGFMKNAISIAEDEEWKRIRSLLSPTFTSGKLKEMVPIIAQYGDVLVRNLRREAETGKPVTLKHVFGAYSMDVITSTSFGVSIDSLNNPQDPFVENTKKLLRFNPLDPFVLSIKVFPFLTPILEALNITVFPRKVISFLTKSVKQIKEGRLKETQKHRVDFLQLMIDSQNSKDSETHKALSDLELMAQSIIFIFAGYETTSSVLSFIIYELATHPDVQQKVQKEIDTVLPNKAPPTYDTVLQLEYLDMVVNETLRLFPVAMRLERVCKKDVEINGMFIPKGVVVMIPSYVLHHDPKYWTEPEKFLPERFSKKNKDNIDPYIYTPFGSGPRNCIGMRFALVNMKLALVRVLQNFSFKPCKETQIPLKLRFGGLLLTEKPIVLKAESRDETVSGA
Chain of Caspase-3 (Homo sapiens) (P42574 whole entry, looked up): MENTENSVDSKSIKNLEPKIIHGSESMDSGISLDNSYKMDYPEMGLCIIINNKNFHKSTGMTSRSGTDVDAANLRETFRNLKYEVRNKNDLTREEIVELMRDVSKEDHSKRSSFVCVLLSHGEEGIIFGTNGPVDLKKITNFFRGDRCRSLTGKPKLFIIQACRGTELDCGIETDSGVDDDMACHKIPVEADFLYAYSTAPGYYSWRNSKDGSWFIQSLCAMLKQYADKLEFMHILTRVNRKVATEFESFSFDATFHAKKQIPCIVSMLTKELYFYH

Regarding `CNCc1ccc(NC(=O)c2c[nH]c3c2C(=O)CCC3)cc1`, the outcome (with BCL2L11 (gene 10018); in assay [1]; in [2]; in assay [3]; with Caspase-3 (Homo sapiens); in [4]) was inactive. Also, the result (in assay [6]; in [7]; in assay [8]; with CYP2C8 (gene 1558); with CYP2C9 (gene 1559); with CYP2E1 (gene 1571)) was inactive. Also, the outcome (with CYP4A11 (gene 1579); in assay [9]; in assay [10]; in [11]; in [12]; in [13]) was inactive. In assay [14], the molecule was called inactive. Besides, the AC50 – broadly, the concentration giving half of the maximal activity seen – in assay [5] is 73.2 µM (active).

In the case of `CCCCCCc1ccc(O)cc1O`, the outcome (with BCL2L11 (gene 10018); in assay [1]; in assay [2]; in assay [3]; with Caspase-3 (Homo sapiens); in assay [4]) was inactive. In addition, the molecule was called inactive (in [5]; in assay [6]; in assay [7]; in [8]; with CYP2C8 (gene 1558); in the assay with CYP2C9 (gene 1559)). Further, the call (with CYP2E1 (gene 1571); in the assay with CYP4A11 (gene 1579); in assay [9]; in [10]; in [11]; in [12]) was inactive. Further, the result in assay [13] and in assay [14] was inactive.

`CC1(C)C(=O)N(Br)C(=O)N1Br`: the molecule was called inactive (in assay [1]; in [2]; in assay [3]; with Caspase-3 (Homo sapiens); in assay [4]; in assay [6]). Moreover, the result (in assay [8]; in the assay with CYP2C8 (gene 1558); with CYP2C9 (gene 1559); in the assay with CYP2E1 (gene 1571); in the assay with CYP4A11 (gene 1579); in assay [9]) was inactive. Besides, the molecule was called inactive in assay [10], in assay [11], in assay [12], in assay [13] and in [14]. Further, the AC50 in assay [5] is 37.5 µM (active); in assay [7], 7.06 µM (active).

The values are drawn from PubChem BioAssay (EPA / NIEHS).
